Pf Dd2 growth = P. falciparum Dd2 growth inhibitors, primary screen, SYBR Green fluorescence, single dose replicates; 72 h; active compounds read low; activity change, % at 10 µM; hit rate 2.3% among 94,000; in the data active = activity change below about -80%; inconclusive = no clear call, values can overlap the other calls
T cruzi growth-1 = T. cruzi intracellular proliferation inhibitors, primary screen, cell-based, beta-gal Tulahuen parasites, NIH3T3 host, luminescence. T. cruzi beta-gal in NIH3T3, GalScreen luminescence, 90 h. hit rate 5.9% among 77,000. AID 624255, 2012. inhibition, % at 8.34 µM;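 active = mean inhibition above about 93%, with at least 55% of replicates each passing it, limit read from the data, passing the limit was not always enough; inconclusive = only one of those two conditions holds; inactive = neither condition holds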
C diff growth = C. difficile growth inhibitors, primary screen, HTS. Clostridium difficile clinical isolate growth, OD600, 24 h; active compounds read low. hit rate 0.25% among 86,000. growth activity, negative = inhibition, % at 16 µg/mL (by protocol);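 active = mean growth activity at or below -80% and every replicate also at or below -80%; inconclusive = mean at or below -80% but some replicate above -80%; inactive = mean growth activity above -80%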;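 also: 0% = DMSO wells and -100% = levofloxacin 16 µg/mL wells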
T cruzi growth-2 = T. cruzi intracellular proliferation inhibitors, confirmation, cell-based, NIH3T3 host, beta-gal parasite, luminescence, cherry-pick; shares compounds with T cruzi growth-1; T. cruzi beta-gal in NIH3T3, GalScreen luminescence, 90 h; inhibition, % at 8.35 µM; hit rate 72% among 5,600; AID 651739, 2012;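 active = mean replicate inhibition above about 95% and at least 55% of replicates individually reaching it, limit read from the data; inconclusive = only one of the two criteria is met; inactive = neither criterion is met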
T cruzi growth-3 = inhibitors of intracellular T. cruzi replication, confirmation, NIH3T3 host cells, beta-gal parasites, cherry-pick, set 2. hit rate 21% among 5,600. shares compounds with T cruzi growth-1. T. cruzi beta-gal in NIH3T3, GalScreen luminescence, 90 h. AID 651740, 2012. inhibition, % at 2.09 µM;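 active = mean inhibition above about 95%, with at least 55% of replicates also reaching it, limit read from the data; inconclusive = meets just one of the two conditions; inactive = meets neither condition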;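 also: plate controls were neutral control median for no effect and positive control median for full effect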
3T3 cytotox = cytotoxicity in mouse NIH/3T3 fibroblasts, confirmation, cytotoxicity control for T. cruzi proliferation inhibitor project, cell-based, cherry-pick, single point; cytotoxicity (signal decrease), % at 8.35 µM; shares compounds with T cruzi growth-1; NIH/3T3 viability, CellTiter-Glo ATP luminescence, 90 h; hit rate 14% among 5,600;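 active = mean signal decrease across replicates above about 35% based on untreated-well scatter, with enough replicates individually passing, limit read from the data; inconclusive = no rule stated though some were filed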;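 also: 0% = median of neutral control wells and 100% = median of positive control wells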
NIH3T3 tox 2 = NIH/3T3 fibroblast cytotoxicity, confirmation, cytotoxicity control, cell-based, cherry-pick, single point, set 2. shares compounds with T cruzi growth-1. NIH/3T3 viability, CellTiter-Glo ATP luminescence, 90 h. inhibition, % at 24.9 µM. hit rate 56% among 5,600. AID 651744, 2012;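 active = mean loss of cell viability signal at or above a set limit, and enough replicates individually reaching it; inconclusive = meets only the mean limit or only the replicate share; inactive = meets neither condition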;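 also: 0% = median of neutral control wells and 100% = median of positive control wells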
* marks the source's active call; other numbers are inactive results. Most compounds without a hit are left out; they make up all but 6.7% or so of the library.

C[C@H](CO)N1C[C@H](C)[C@H](CN(C)C(=O)c2ccccc2F)Oc2ncc(C#Cc3ccccc3)cc2C1=O was read as Pf Dd2 growth -60, T cruzi growth-1 -19 and C diff growth -10.
For CCCN(C)C[C@@H]1Oc2cc(C#CCC(C)C)ccc2S(=O)(=O)N([C@@H](C)CO)C[C@H]1C the results were Pf Dd2 growth -69 and C diff growth 2.
`CO[C@@H](CN(C)S(=O)(=O)c1cccc(Cl)c1)[C@@H](C)CN([C@@H](C)CO)S(=O)(=O)c1ccc(Cl)cc1` gave Pf Dd2 growth -40, T cruzi growth-1 104*, T cruzi growth-2 98*, T cruzi growth-3 59, 3T3 cytotox inconclusive and NIH3T3 tox 2 67*.
For COc1ccccc1C#Cc1ccc2c(c1)O[C@H](CN(C)Cc1ccccc1)[C@@H](C)CN([C@H](C)CO)S2(=O)=O the results were Pf Dd2 growth -77, T cruzi growth-1 114*, C diff growth 4, T cruzi growth-2 99*, T cruzi growth-3 112*, 3T3 cytotox -47 and NIH3T3 tox 2 -16.
Screening C[C@@H]1CCCCO[C@@H](CN(C)Cc2ccc(C(F)(F)F)cc2)[C@@H](C)CN([C@@H](C)CO)C(=O)c2cc(NC(=O)Nc3ccccc3)ccc2O1 returned Pf Dd2 growth 19, T cruzi growth-1 75 and C diff growth 3.
Cc1ccc(S(=O)(=O)N2C[C@H]3O[C@H](CNS(=O)(=O)c4ccccc4C)CC[C@H]32)cc1 was read as Pf Dd2 growth -2 and C diff growth -2.
For C[C@@H]1CN([C@@H](C)CO)C(=O)c2cc(NS(=O)(=O)c3ccccc3)ccc2O[C@@H](C)CCCCO[C@@H]1CN(C)Cc1ccc(C(F)(F)F)cc1 the results were Pf Dd2 growth -55 and T cruzi growth-1 75.
Screening C[C@@H]1CN([C@H](C)CO)C(=O)c2cc(NC(=O)c3ccncc3)ccc2O[C@@H](C)CCCCO[C@H]1CN(C)C(=O)Nc1ccc(C(F)(F)F)cc1 returned Pf Dd2 growth -10, T cruzi growth-1 49 and C diff growth -1.
`COc1ccccc1S(=O)(=O)N[C@H]1CC[C@H](CCn2cc(C3CCCC3)nn2)O[C@H]1CO` gave Pf Dd2 growth -5 and C diff growth -2.
Screening CC(C)CC#Cc1ccc2c(c1)O[C@@H](CN(C)Cc1ccccc1)[C@@H](C)CN([C@@H](C)CO)S2(=O)=O returned Pf Dd2 growth -67, T cruzi growth-1 125*, C diff growth 22, T cruzi growth-2 96*, T cruzi growth-3 110*, 3T3 cytotox 11 and NIH3T3 tox 2 106*.
For CN(C)c1ccc2c(c1)[C@@H]1C[C@@H](CC(=O)NCc3ccc(Oc4ccccc4)cc3)O[C@H](CO)[C@@H]1O2 the results were Pf Dd2 growth -35, T cruzi growth-1 52 and C diff growth -10.
`C[C@H](CO)N1C[C@H](C)[C@@H](CN(C)S(=O)(=O)c2cccc(F)c2)Oc2ncc(C#CC3CCCCC3)cc2C1=O` gave Pf Dd2 growth -31 and C diff growth 7.
Cc1cccc(S(=O)(=O)N2C[C@H](O)COC[C@@H]3O[C@H](CC(=O)Nc4ccc(-c5ccccc5)cc4)CC[C@H]32)c1 was read as Pf Dd2 growth -60, T cruzi growth-1 112*, C diff growth 30, T cruzi growth-2 102*, T cruzi growth-3 107*, 3T3 cytotox 10 and NIH3T3 tox 2 16.
For C[C@@H]1CN([C@@H](C)CO)C(=O)c2cc(NC(=O)Nc3ccc(C(F)(F)F)cc3)ccc2O[C@@H]1CN(C)Cc1ccc(-c2ccccc2)cc1 the results were Pf Dd2 growth -23, T cruzi growth-1 120*, C diff growth 71, T cruzi growth-2 102*, T cruzi growth-3 98*, 3T3 cytotox 56* and NIH3T3 tox 2 103*.
`C[C@@H]1CN([C@H](C)CO)S(=O)(=O)c2ccc(-c3ccncc3)cc2O[C@@H]1CN(C)Cc1ccc(Oc2ccccc2)cc1` gave Pf Dd2 growth -87*, T cruzi growth-1 116*, C diff growth -1, T cruzi growth-2 99*, T cruzi growth-3 107*, 3T3 cytotox 84* and NIH3T3 tox 2 89*.
For O=C(Nc1ccc2c(c1)[C@@H]1C[C@H](CC(=O)N3CCOCC3)O[C@H](CO)[C@@H]1O2)NC1CCCC1 the results were Pf Dd2 growth 23, T cruzi growth-1 -20 and C diff growth 0.
Screening C[C@H]1CN([C@@H](C)CO)S(=O)(=O)c2ccc(-c3ccc(F)cc3)cc2O[C@H]1CN(C)C(=O)C1CCC1 returned Pf Dd2 growth -34 and T cruzi growth-1 80.
For C[C@H]1CN([C@@H](C)CO)C(=O)Cc2cc(NC(=O)C3CC3)ccc2O[C@H]1CN(C)S(=O)(=O)c1ccc(F)cc1 the results were Pf Dd2 growth -3, T cruzi growth-1 24 and C diff growth -6.
For C[C@@H]1CN([C@@H](C)CO)C(=O)Cc2cc(NS(=O)(=O)c3ccc(Cl)cc3)ccc2O[C@H]1CN(C)Cc1ccncc1 the results were Pf Dd2 growth -43, T cruzi growth-1 52 and C diff growth 3.
Screening C[C@@H]1CCCCO[C@H](CN(C)S(=O)(=O)c2ccccc2)[C@@H](C)CN([C@@H](C)CO)C(=O)c2cc(NC(=O)Nc3ccc(F)cc3)ccc2O1 returned Pf Dd2 growth -75, T cruzi growth-1 106*, C diff growth 4, T cruzi growth-2 108*, T cruzi growth-3 75, 3T3 cytotox 5 and NIH3T3 tox 2 36*.
CCCN1C[C@H](C)[C@@H](OC)CN(C)C(=O)c2ccc(NS(=O)(=O)c3cn(C)cn3)cc2OC[C@H]1C was read as Pf Dd2 growth 13, T cruzi growth-1 105*, T cruzi growth-2 -5, T cruzi growth-3 -22, 3T3 cytotox 3 and NIH3T3 tox 2 -3.
`CCCNC(=O)C[C@H]1CC[C@@H]2[C@H](COC[C@@H](O)CN2Cc2ccccc2F)O1` gave Pf Dd2 growth 10, T cruzi growth-1 97*, C diff growth 2, T cruzi growth-2 40, T cruzi growth-3 -11, 3T3 cytotox 1 and NIH3T3 tox 2 9.

Source: PubChem BioAssay
